Measured values: PubChem BioAssay (NCATS)
Records with an inconclusive call do not appear. Active and inactive are the calls of the source. Unless noted, calls follow the shape of the dose curve; as a rule, active = well fitted curve in the direction sought with a large enough effect; inconclusive = small, poorly fitted or top-dose-only effect, or another doubt; inactive = no such curve, though single readings can be large; an effect the other way counts as inactive or inconclusive.

Assays:
[1] = biological target: Catechol O-methyltransferase (Homo sapiens) (UniProt P21964); assay: Confirmatory Screen for Target Class Profiling of Small Molecule Inhibitors of Methyltransferases (AID 1745852; calls by dose curve; as to activity change, negative = inhibition: % is scaled to controls: 0 for no effect and ±100 for the full control effect); conditions: MTase-Glo luminescence, SAH detection, recombinant enzyme; measured here: COMT max response; stronger effect = lower value
[2] = biological target: Guanidinoacetate N-methyltransferase (Homo sapiens) (UniProt Q14353); assay: as above; conditions: activity change, negative = inhibition: at 57.3 µM (top of the series) unless noted
[3] = biological target: Nicotinamide N-methyltransferase (Homo sapiens) (UniProt P40261); assay: as above; conditions: MTase-Glo luminescence, SAH detection, recombinant enzyme; measured here: NNMT max response; stronger effect = lower value
[4] = biological target: Phenylethanolamine N-methyltransferase (Homo sapiens) (UniProt P11086); assay: as above; conditions: MTase-Glo luminescence, SAH detection, recombinant enzyme; measured here: PNMT max response; stronger effect = lower value
[5] = biological target: Glutathione peroxidase 1 (Homo sapiens) (UniProt P07203); assay: Primary qHTS Assay for Inhibitors of Recombinant Selenoprotein Glutathione Peroxidase 1 (GPX1) (AID 1845191); also: nearly all actives have a fitted effect of over 65% in size
Summary of the method: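 GR-coupled readout: NADPH consumption tracked by fluorescence, ex 340/em 450 nm, at t=0 and after 15 min at RT. Final mix 10 nM GPX1, 1 mM GSH, 0.5 mM CHP, 0.5 mM NADPH, 100 nM GR, 0.01% BSA, following 30 min enzyme–compound preincubation.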

[6] = NCATS anti-infectives library activity on HEK293 viability as a counter-qHTS vs the C. elegans viability qHTS (AID 1745854)
Summary of the method: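 Cytotoxicity counter-screen to a worm viability qHTS: CellTiter-Glo luminescence read 10 min after reagent addition. Compounds (final up to 41.7 uM, a 1:5 dilution series) incubated 24 hr at 37C with 1,500 HEK293 cells per well; digitonin control.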
Potency is read from the fitted curve at half-maximal effect.

Chain of Phenylethanolamine N-methyltransferase (Homo sapiens) (P11086 whole entry, looked up): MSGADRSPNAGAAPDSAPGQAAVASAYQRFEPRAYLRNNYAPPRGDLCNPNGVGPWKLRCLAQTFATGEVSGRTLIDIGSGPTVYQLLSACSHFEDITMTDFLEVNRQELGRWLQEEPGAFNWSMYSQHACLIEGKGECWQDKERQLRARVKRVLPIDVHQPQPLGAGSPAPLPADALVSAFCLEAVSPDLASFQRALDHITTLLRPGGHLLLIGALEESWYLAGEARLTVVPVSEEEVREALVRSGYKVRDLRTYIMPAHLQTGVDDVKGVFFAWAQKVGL
Chain of Catechol O-methyltransferase (Homo sapiens) (P21964 whole entry, looked up): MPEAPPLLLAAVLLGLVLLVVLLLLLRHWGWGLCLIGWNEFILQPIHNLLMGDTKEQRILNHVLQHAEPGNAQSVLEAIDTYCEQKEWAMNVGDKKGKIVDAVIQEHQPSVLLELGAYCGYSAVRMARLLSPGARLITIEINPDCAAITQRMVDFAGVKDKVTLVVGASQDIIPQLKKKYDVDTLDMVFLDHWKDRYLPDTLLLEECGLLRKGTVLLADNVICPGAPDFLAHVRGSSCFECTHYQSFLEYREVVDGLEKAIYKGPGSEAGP
Chain of Glutathione peroxidase 1 (Homo sapiens) (P07203 whole entry, looked up): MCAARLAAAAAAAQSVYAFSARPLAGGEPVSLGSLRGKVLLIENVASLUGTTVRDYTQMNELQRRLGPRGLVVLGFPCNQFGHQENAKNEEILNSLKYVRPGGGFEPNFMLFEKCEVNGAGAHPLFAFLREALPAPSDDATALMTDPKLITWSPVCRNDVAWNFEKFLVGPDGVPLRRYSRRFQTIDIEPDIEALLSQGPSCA
Chain of Nicotinamide N-methyltransferase (Homo sapiens) (P40261 whole entry, looked up): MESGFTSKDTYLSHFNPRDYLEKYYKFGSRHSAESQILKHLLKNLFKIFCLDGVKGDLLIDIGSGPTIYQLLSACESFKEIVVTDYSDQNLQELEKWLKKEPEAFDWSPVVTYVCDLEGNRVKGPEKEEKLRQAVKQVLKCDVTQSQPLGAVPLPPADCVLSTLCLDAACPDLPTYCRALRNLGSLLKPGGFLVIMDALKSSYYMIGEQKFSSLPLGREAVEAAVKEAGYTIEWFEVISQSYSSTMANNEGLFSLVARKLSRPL

| Compound | activity [1] [%] | activity change, negative = inhibition [2] | activity [3] [%] | activity [4] [%] | Potency [5] | Potency [2] | Potency [6] |
| --- | --- | --- | --- | --- | --- | --- | --- |
| COc1ccc(C2CC(=O)c3cc(-c4nc(-c5cccc([N+](=O)[O-])c5)cs4)c(=O)n(-c4ccccc4N)c3C2)cc1 (stereo not given) | -0.514 | -4.17% | -5.71 | -5.29 | inactive |  |  |
| COc1cc2nc(N3CCCCC3)nc(NC3CCN(Cc4ccccc4)CC3)c2cc1OC | 11.8 |  | -38.9 | 1.57 | 16.1 µM (active) | 0.968 µM (active) |  |
| CCOC(=O)c1cccc(Nc2cc(C)nc3ccc(C)cc23)c1 | -4.58 | 0% | -21.8 | -4.31 |  |  |  |
| Cc1c(O)cc(O)c2c(=O)c(O)c(-c3ccc(O)c(O)c3)oc12 | -46.7 |  | -19.4 | -17.7 |  | 24.1 µM (active) |  |
| Cc1ccccc1Sc1ccc(/C=C2\SC(=S)NC2=O)cc1[N+](=O)[O-] | -5.04 |  | -72.5 | -30.1 | inactive | 42.9 µM (active) |  |
| Cc1cn([C@H]2O[C@@H](CO)[C@H](O)[C@H]2F)c(=O)[nH]c1=O |  |  |  |  |  |  | inactive |
| COC(=O)[C@@H]1Cc2ncn(Cc3ccc(Cl)cc3)c2CN1CCCc1ccccc1 | 0.13 | 2.15% [at 85.7 µM] | -17 | -1.27 |  |  |  |
| COc1cc2nc(N3CCCCC3)nc(NC3CCN(C)CC3)c2cc1OC | 1.4 | 3.17% | -11.7 | -7.42 | 18 µM (active) |  |  |
| CCC1CCCCN1CCCNC(=O)Cn1ccc2cc(S(=O)(=O)N3CCCCC3)ccc21 (stereo not given) | 1.17 | 0% | -2.34 | -1.74 |  |  |  |
| CC(C)Cn1c(=O)c2ccccc2n2c(CCC(=O)N3CCN(c4ccc(F)cc4)CC3)nnc12 | -4.42 | 2.04% | -55.7 | -6.74 |  |  |  |
| O=[N+]([O-])c1ccc(S(=O)(=O)N2CCN(c3ccnc4cc(Cl)ccc34)CC2)c([N+](=O)[O-])c1 |  |  |  |  |  |  | 10 µM (active) |
| Cc1nn(C(=O)CCC(=O)N2CCC(Cc3nncn3CC3CC3)CC2)c2ccccc12 | 6.63 | 3.09% | -59.9 | 7.75 |  |  |  |
| COc1ccc(CNc2cc3c(cn2)CN(Cc2ccccc2)CCN3)cc1OC | 2.46 | 0.935% [at 85.7 µM] | -32.8 | 1.92 |  |  |  |
